This excerpt belongs to a sample that is enriched for hits.
Dicer processing = human Dicer pre-microRNA cleavage inhibition. Q9UPY3. cat-ELCCA pre-miR-21 Dicer processing, chemiluminescence; hits give high values. z-score at 25 µM. 47,000 tested, 6% active. AID 1347074; in the data active = z-score above about 3, passing the limit was not always enough;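 note: plate controls were vehicle for no effect and no enzyme for full effect; higher signal means more uncleaved substrate so more Dicer inhibition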
Target sequence (Q9UPY3 whole entry, looked up): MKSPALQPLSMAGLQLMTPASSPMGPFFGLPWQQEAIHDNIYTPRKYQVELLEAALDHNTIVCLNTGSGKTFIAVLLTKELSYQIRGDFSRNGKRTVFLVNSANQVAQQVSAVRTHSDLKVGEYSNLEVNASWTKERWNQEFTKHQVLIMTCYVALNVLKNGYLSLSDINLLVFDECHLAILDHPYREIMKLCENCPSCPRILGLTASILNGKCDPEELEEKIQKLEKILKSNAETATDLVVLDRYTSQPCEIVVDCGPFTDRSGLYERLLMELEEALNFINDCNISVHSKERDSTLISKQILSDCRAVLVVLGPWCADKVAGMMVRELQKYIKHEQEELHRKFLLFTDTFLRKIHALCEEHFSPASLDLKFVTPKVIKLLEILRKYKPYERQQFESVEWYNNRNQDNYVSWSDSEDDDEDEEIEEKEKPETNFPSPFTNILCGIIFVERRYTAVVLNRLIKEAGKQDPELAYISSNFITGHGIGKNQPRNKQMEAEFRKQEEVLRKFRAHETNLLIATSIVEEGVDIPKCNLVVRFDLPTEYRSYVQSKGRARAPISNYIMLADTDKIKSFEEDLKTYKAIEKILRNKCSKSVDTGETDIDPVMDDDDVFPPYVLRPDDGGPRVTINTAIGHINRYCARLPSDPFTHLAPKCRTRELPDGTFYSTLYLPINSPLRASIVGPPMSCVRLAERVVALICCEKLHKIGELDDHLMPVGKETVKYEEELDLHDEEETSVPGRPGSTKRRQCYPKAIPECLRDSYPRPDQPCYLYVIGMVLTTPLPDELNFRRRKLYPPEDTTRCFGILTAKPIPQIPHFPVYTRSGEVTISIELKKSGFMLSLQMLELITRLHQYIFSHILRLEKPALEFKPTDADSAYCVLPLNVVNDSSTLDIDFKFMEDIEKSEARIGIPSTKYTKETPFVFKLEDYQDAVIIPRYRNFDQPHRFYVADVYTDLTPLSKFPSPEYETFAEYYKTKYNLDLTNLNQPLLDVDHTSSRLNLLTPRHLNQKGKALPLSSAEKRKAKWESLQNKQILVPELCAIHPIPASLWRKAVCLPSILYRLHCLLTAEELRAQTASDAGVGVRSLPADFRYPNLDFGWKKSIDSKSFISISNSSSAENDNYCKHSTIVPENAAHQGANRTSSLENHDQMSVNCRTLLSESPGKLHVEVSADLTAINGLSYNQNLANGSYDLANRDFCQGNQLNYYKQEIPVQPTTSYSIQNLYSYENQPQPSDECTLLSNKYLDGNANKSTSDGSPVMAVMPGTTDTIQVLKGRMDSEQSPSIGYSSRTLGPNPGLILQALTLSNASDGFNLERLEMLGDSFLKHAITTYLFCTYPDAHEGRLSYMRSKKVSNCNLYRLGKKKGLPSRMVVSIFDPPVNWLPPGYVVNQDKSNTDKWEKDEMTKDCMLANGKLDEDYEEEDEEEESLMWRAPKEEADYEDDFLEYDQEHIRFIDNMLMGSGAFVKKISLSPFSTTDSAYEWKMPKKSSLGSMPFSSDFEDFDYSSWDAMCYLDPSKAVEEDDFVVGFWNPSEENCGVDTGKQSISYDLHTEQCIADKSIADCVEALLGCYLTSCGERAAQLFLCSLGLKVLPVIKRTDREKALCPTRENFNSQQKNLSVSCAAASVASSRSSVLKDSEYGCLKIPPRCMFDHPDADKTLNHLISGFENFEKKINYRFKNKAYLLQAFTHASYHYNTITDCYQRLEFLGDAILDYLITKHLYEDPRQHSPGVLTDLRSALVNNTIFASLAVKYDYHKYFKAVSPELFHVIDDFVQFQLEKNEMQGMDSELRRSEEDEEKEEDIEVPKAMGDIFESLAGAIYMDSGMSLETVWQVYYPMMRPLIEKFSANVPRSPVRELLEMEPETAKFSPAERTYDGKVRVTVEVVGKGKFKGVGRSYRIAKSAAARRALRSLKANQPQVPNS
The depositor's hits bear a star.

SMILES	Dicer processing
C=CCN1C(=O)C2(/C(=C(/O)c3ccccc3)C(=O)C(=O)N2CCCN2CCOCC2)c2ccccc21 (stereo not given)	3.48*
O=C(/C=C/c1cccs1)NC(=S)N1CCOCC1	-0.94
Cc1sc2ncnc(SCC(=O)c3ccccc3F)c2c1C	-1.03
O=C(CSc1nc2ccccc2[nH]1)Nc1ncccn1	0.74
CCOC(=O)c1sc2sc(C(=O)OCC)c(-c3ccco3)c2c1N	-2.11
O=C(/C=C/Sc1c(Cl)cccc1Cl)c1ccc(Br)cc1	-0.12
O=C(Nc1ccccc1-c1nnc(-c2ccc(Cl)cc2)o1)c1ccc(Cl)cc1	-1.3
c1ccc2c(-c3csc(-c4ccc(-c5ccno5)s4)n3)csc2c1	-1.43
COc1ccc(OC)c(C2NC(c3cc(OC)ccc3OC)C(C)C(C)(O)C2C)c1 (stereo not given)	-0.03
O=C(c1cnn2c1NC(c1ccc(Br)cc1)CC2C(F)(F)F)N1CCCCC1 (stereo not given)	3.31*
CC(C)N1C(=O)C(O)(CC(=O)c2ccco2)c2ccccc21 (stereo not given)	6.92*
CC1CCCCN1C(=O)CSc1nc(-c2cccs2)cc(C(F)(F)F)n1 (stereo not given)	-0.47
COc1ccc(NC2CC(=O)N(c3ccccc3F)C2=O)cc1 (stereo not given)	-0.54
Cc1ccc(Cl)cc1N1C(=O)CCC(C)(C)C1=O	3.29*
Cc1ccc(C(=O)O)cc1-n1c(C)ccc1C	0.45
CCOC(=O)/C(C#N)=C/c1ccc(-c2ccccc2)cc1	1.19
O=S(=O)(Cc1ccccc1)c1ccc(Cl)cc1	0.84
COC(=O)C1=C(C(=O)OC)SC(=C2C(=S)C(C)(C)Nc3ccc(OC)cc32)S1	-0.25
COC(=O)C1=C(C)NC(C)=C(C(=O)OCC(C)C)C1c1ccccc1[N+](=O)[O-] (stereo not given)	3.86*
CSc1nc(C)nc(N/C=C(\C#N)C(=O)c2ccccc2Cl)n1	-0.58
O=C(c1ccco1)c1cn(CCOc2ccccc2)c2ccccc12	-0.39
Nc1ncnc2sc3c(c12)CCCC3	-0.7
S=C(NCCc1ccccc1)Nc1cc(Cl)c(Cl)cc1Cl	4.65*
Cc1nc2ccccn2c1-c1ccnc(SCC(=O)c2cccc(C(F)(F)F)c2)n1	-2.1
Nc1cccc(NC(=O)c2ccccc2O)c1	5.88*
SMILES	Dicer processing
Cc1cc(C(C)(C)C)ccc1NC(=O)CSCC(=O)O	-0.28
CCOC(=O)N/N=C(\C)C(=O)OCC	-0.11
COc1ccc(C2C(C(=O)c3cccs3)=C(O)C(=O)N2CCCN(C)C)cc1 (stereo not given)	-0.27
Clc1ccc(Cc2nc(-c3ccccc3)cs2)cc1	-0.36
Cc1nc2ccc(Br)cc2c(C(=O)O)c1I	1.03
Cc1ccc2c(c1)NC(c1ccccc1)C1=C(CC(C)(C)CC1=O)N2 (stereo not given)	-1.42
NC(=O)c1c(NC(=O)COc2ccccc2Br)sc2c1CCCC2	2.5
CC(C)CCNC(=O)Oc1ccccc1	-1.13
Cc1cc(C)nc(SCC(=O)c2c(C)[nH]c3ccccc23)n1	2.89
Cc1nc(-c2cccnc2)[nH]c(=O)c1CC1CC1	2.35
O=C(Nc1ccc2[nH]ncc2c1)C1CCC1	-0.03
CC(C)(C)c1cc2ncnc(N3CCN(c4ncnc5cc(C(C)(C)C)sc45)CC3)c2s1	-0.57
Cc1cc(C)c(S(=O)(=O)Nc2nc3ccccc3s2)c(C)c1	-3.92
CCOc1ccc(/C(O)=C2\C(=O)C(=O)N(c3nccs3)C2c2cccc(Cl)c2)cc1 (stereo not given)	1.82
Cn1c(SCC(=O)c2ccc(C(C)(C)C)cc2)nnc1-c1ccncc1	-0.42
Cc1nc(Nc2nc3ccccc3c(=O)[nH]2)nc2c(C)cccc12	3.96*
CCOc1cc(C2Nc3c(C)cc(C)cc3-c3cc(C)nn32)ccc1O (stereo not given)	0.34
N/C(=N\NS(=O)(=O)c1ccc(Cl)cc1)c1cnccn1	-0.58
Nc1nnc(SCC(=O)Nc2ccccc2)s1	6.02
Cc1onc(-c2c(Cl)cccc2Cl)c1NC(=O)Nc1ccc(N(C)C)c(Cl)c1C#N	0.25
O=C(NOC(=O)c1cccs1)c1ccco1	0.09
Oc1cccnc1NC(c1ccc(Cl)cc1)c1ccc2cccnc2c1O (stereo not given)	3.64*
CCOC(=O)C1=C(C)NC2=C(C(=O)CC(C)(C)C2)C1c1cc(Br)c(O)c(OCC)c1 (stereo not given)	1.03
O=C1CC(C(=O)Nc2cccc(Cl)c2)n2c(nc3ccccc32)N1 (stereo not given)	1.3
COC(=O)C1=C(O)CSC1=Nc1ccccc1	0.42
SMILES	Dicer processing
CCOc1cc(C2c3c(oc4ccccc4c3=O)C(=O)N2c2ccc(C)cn2)ccc1O (stereo not given)	4.74*
NC(=O)c1ccc(-n2nnnc2SCc2ccccc2Br)cc1	3.99*
COC(=O)c1ccc(C2c3c(oc4ccccc4c3=O)C(=O)N2c2ccc(C)cn2)cc1 (stereo not given)	0.93
S=c1[nH]nc2nc3c4ccccc4c4ccccc4c3nn12	4.93*
Nc1cc(NC(=O)c2ccccc2O)ccc1Cl	5.62*
CC(C)(C)S(=O)(=O)/C(C#N)=C/c1ccc(F)c(Cl)c1	-2.42
Cn1ccnc1SCC(=O)Nc1ccccc1	0.15
CC(=O)c1ccc2c(c1)N(CCCN1CCC(CCO)CC1)c1ccccc1S2	79.6
Cc1cc2n(n1)C(c1ccc(O)cc1O)Nc1ccccc1-2 (stereo not given)	1.18
CCOC(=O)NC1(NCC(C)C)Oc2ccccc2O1	5.96*
CC(C)(C)c1cc(Oc2ncccc2[N+](=O)[O-])ccc1Oc1ncccc1[N+](=O)[O-]	-0.71
Cn1nc(-c2ccc(Sc3ccc(Cl)cc3)s2)cc1C(F)(F)F	-0.62
CN(C)CCN1C(=O)C(=O)/C(=C(/O)c2ccc(Cl)cc2)C1c1ccco1 (stereo not given)	-0.28
Cc1c(C)c(C)c(S(=O)(=O)Oc2ccc([N+](=O)[O-])cc2)c(C)c1C	4.73*
Cc1cc(Sc2ccc(C(F)(F)F)cc2[N+](=O)[O-])c(Cl)cc1Cl	-0.53
Clc1ccccc1-c1cc2ccccc2[nH]1	3.96*
N#Cc1ccc(CSC(N)=Nc2ccccc2)cc1	-0.99
CC(C)=NOC(=O)c1ccc(CSc2ccc(C(F)(F)F)cn2)o1	-1.51
COC(=O)C1CCN(C(=O)Cn2cnc3c2c(=O)n(C)c(=O)n3C)CC1	4.63*
CCc1ccc(C(=O)/C=C/SC(=NC#N)SC)cc1	0.17
Cc1cc(Sc2nnc(N)s2)c2ccccc2n1	-0.49
CCCCOC(=O)C1=C(C)NC2=C(C(=O)CC(C)(C)C2)C1c1ccc2c(c1)OCO2 (stereo not given)	0.07
CCc1ccc(C2CC(=O)NC(SC)=C2C#N)cc1 (stereo not given)	0.11
Cc1cc(C)nc(SCC(=O)n2c(C)c(C)c3ccccc32)n1	1.34
Cc1cc(C)c2c(n1)sc1c(Sc3nnc(-c4cccs4)o3)ncnc12	-2.23
SMILES	Dicer processing
O=C(O)CSCC(=O)NCc1csc2ccccc12	4.35*
COc1ccc(Cl)cc1NC(=O)CC(C)(C)CC(=O)O	1.26
COc1ccc(C2Nc3ccc(C)cc3-c3cc(C)nn32)cc1OC (stereo not given)	2.69
COc1ccc(C2Nc3ccccc3NC3=C2C(=O)CC(c2cccs2)C3)cc1Br (stereo not given)	-0.98
COc1cccc(CNc2cnc3ccccc3c2)c1O	4.46*
N#CC(=C1SCCCCS1)S(=O)(=O)c1ccc(Cl)cc1	0.36
COc1ccc(C2Nc3cc(C)c(C)cc3NC3=C2C(=O)CC(C)(C)C3)cc1OC (stereo not given)	-0.97
O=S(=O)(Nc1nc(SCc2ccc(Cl)cc2)n[nH]1)c1ccc(F)cc1	-0.14
COC(=O)C1=C(C)NC2=C(C(=O)CCC2)C1c1ccc(SC)cc1 (stereo not given)	1.72

Screening data deposited in PubChem by Center for Chemical Genomics, University of Michigan.
